In PubChem BioAssay AID1347426 (Functional Genomics Laboratory (NCATS/FGL), 2020) one finds median seed-adjusted z-score data, which are given here for 109 sequences.

Among all 31,000 sequences or so, about 1,400 (4.5%) were called active. The sample as a whole holds a higher share of actives than the screen did. Unmarked numbers belong to inactive results.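 Rule for the calls: active = median seed-adjusted z-score above 1 or below -1; inactive = the rest.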

The nature of the experiment: Novel Modifiers of Survival Motor Neuron (SMN) Protein: Gene Identification via Genome-wide siRNA Screen.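 Note: luminescence tracks full-length SMN protein made from the SMN2 reporter.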 To be noted: HEK293T SMN2-luciferase reporter, siRNA knockdown, 72 h; actives lie on both sides. From the text:
Spinal muscular atrophy (SMA) is the most common neuromuscular autosomal recessive disorder and one of the leading genetic causes of infant death. SMA results from mutations inducing loss of function or deletion in the survival of motor neuron-1 gene (SMN1), leading to deficiency of the survival motor neuron (SMN) protein. Although a second nearly identical gene, SMN2, is retained in humans, its expression primarily produces an aberrantly spliced isoform that is largely unstable and quickly degraded. We performed a genome-wide RNAi screen using a cell-based reporter assay to identify genes and pathways that modulate SMN protein stability. The screen identified over 200 genes that led to the greatest increase or decrease in luciferase expression.
Using HEK293T cells stably expressing a luciferase reporter that combines the promoter and splicing based cassettes in tandem with the major portion of the native SMN2 cDNA with luciferase, we performed a genome-wide RNAi screen to identify modulators of SMN protein levels. Luciferase is expressed when full-length SMN protein is generated with luminescence signal proportional to SMN protein levels. Our luciferase-based reporter assay was used to screen Ambion Silencer Select Human Druggable Genome siRNA library (10418 genes, 3 unique siRNAs per gene) using lipid-based reverse transfection.
Briefly, 1 pmol of each siRNA was spotted to a well of a 384-well plate (Corning, Corning, NY) and 20 microL of serum-free DMEM containing […] of Lipofectamine RNAiMax (Life Technologies, Carlsbad, CA) was then added to each well. Transfected cells were maintained at 37 degrees C in 5% CO2 for 72 hours, 20 microL of ONE-Glo Reagent (Promega) was added to wells for luciferase quantification. Raw luminescence reads were normalized to Ambion(R) Silencer(R) Negative Control #2 siRNA, then log10 transformed. A robust statistical measure of median absolute deviation (MAD) to standardize siRNA activities from each screen. Common Seed Analysis was used to help prioritize clean hits as opposed to those appearing to arise from seed based off-target effects. Candidate modulators were defined as the genes having a MAD score greater than 1.0 or less than -1.0.
For the sequence GAAAUAUACUUCAGAUUCATT against SP2, the median seed-adjusted z-score is -0.617. With GCCUGGAAUUCUACCGCUATT against SLC29A1, the median seed-adjusted z-score was 0.117. The value for GGAGAGACCAGUAAACCGATT against NSFL1C was -0.0899; that for GACCUGAUGUGGAAGCAGATT against QDPR was -0.734. For GAUCUGAGCUUGUACAGAATT against PSMC2, the median seed-adjusted z-score was -1.96 (active).

Take GAUGAUUCAGGUAAAAUAATT against CETN3: the median seed-adjusted z-score was -0.0815.

For GCAAGAUUAGACAUACUGATT against PSMC6, the median seed-adjusted z-score was -0.578. The value for GCAGAAGACUAGAGAGACUTT against ABCC5 was 0.00533; that for GGAGUUCAUCAAUAUGAAUTT against MLF1 was 0.258. The value for GCUUUGUCACAUAACGUGATT against SLC38A2 was -1.04 (active); that for CCAUCUAUGAGGCGGGAAATT against MFI2 was 0.365. In the case of GAGUCAACAAUGGACAUUUTT against KLHL1, the median seed-adjusted z-score is 0.067. The value for GGACAGUAGUGUGCAACGATT against LRIT1 was -0.611; that for GUGACGGCUUUAGACCUGATT against PRTFDC1 was 0.493. As to CGAAUGACAAGUGAUCUAATT against MDH1B, the median seed-adjusted z-score is -1.13 (active).

As to GACCAAAAGUGGAACUCCATT against PTPN23, the median seed-adjusted z-score is -0.0473. For the sequence GUCUAUGAAUUGGACAAGATT against PGAM1, the median seed-adjusted z-score is -0.234. Consider GCUGGUUACUUAUCACCAATT against TPH1, for which the median seed-adjusted z-score is -0.055. GCAUUGCCUCUAUACCAGATT against MALT1: the median seed-adjusted z-score was 0.442. CAGUUUAUCUCAGACAUCUTT against CD9: the median seed-adjusted z-score is -1.02 (active).

Regarding CAGUCUUGAUUCCACUGAATT against PCDHA3, the median seed-adjusted z-score is 0.311.

For the sequence GGAUUUUUGAUUUUCCGAATT against TUBAL3, the median seed-adjusted z-score was 1.05 (active). Under GCAGCUCAACGGCAAAGAATT against RBM14 stands -0.0317; under GCAUGACUAUGUCAAGAAATT against MCM3, 0.339. For GCACUUCUCUUAAGGACGATT against UNC13B, the median seed-adjusted z-score was -0.0216. As for GUACUUCAGUGGAGUGAAATT against CDKL1, the median seed-adjusted z-score was -0.28. On to CGAAUGUCACCAUAUAUAATT against IL1RL1, for which the median seed-adjusted z-score was -0.286.

Consider AGAGGAGAGUGGAAUUCCATT against ARID3C, for which the median seed-adjusted z-score is -1.32 (active). On to CCACCAUAGGAUAUGGUUATT against KCNJ16, for which the median seed-adjusted z-score is -0.705.

In the case of GGAGGAUCAAUUUAUCAGATT against VDAC2, the median seed-adjusted z-score was 0.648.

On to UGCUCAGCAGUACAACGUATT against SYN1, for which the median seed-adjusted z-score is -0.458. Under GCUGCAUCGUAAGACAUUUTT against PCGF6 stands 0.536. As for GAUCAUCUCUGAAACAGCATT against GYG1, the median seed-adjusted z-score was 0.119.

On to CAUUGAAACUGAUAAACCATT against ARCN1, for which the median seed-adjusted z-score is -1.25 (active). Turning to CCACAAUAUCUCUAACAGATT against GUCY1A2, the median seed-adjusted z-score is -0.186. As to UAACAAAUCCUAUUAGAUUTT against CTBP2, the median seed-adjusted z-score was -0.241. For GUGUAAGGAUCAAAAAGAATT against ZNF682, the median seed-adjusted z-score is -0.155. Regarding CCCUACAUAGGAAACCUGUTT against PKD1L2, the median seed-adjusted z-score is -1.17 (active).

With CCAUAUUCCUCAUGCAUGUTT against FCRL5, the median seed-adjusted z-score is -0.138. As for GCAGCUUCAUAACCGAAGATT against PARP1, the median seed-adjusted z-score is -0.0913.

As for GAUACUAGCUAUUUUGACATT against MAST2, the median seed-adjusted z-score was 0.27. As for CGAAUAUGAUGAAGAUGUUTT against PHF17, the median seed-adjusted z-score was 1.01 (active). As to CCACCCUAGUUAGACAUCATT against ZNF419, the median seed-adjusted z-score is 0.0405. CCAUUGCAAUCAACACCAATT against ALOX5: the median seed-adjusted z-score is -0.201. For GAGAGACUCAAGAACGUGATT against ARCN1, the median seed-adjusted z-score was -1.25 (active).

With GAUCUGUGGUUGCAAACGATT against TRMT1, the median seed-adjusted z-score was -0.224. Regarding GGUAAAGAAUUCUCCGGAATT against FUS, the median seed-adjusted z-score is 0.92. As for CAUGAUACAGGGAAUAAAATT against ZNF619, the median seed-adjusted z-score was -0.536.

As to CAGUGACCUGCUUCCCUCATT against PROP1, the median seed-adjusted z-score is 0.303. For AAACCAUCAUGCUGAGGUGTT against FCGR2A, the median seed-adjusted z-score was -0.19. On to CAGGUUUUCUACAACAACATT against ABCA2, for which the median seed-adjusted z-score is -1.18 (active).

As to GCUAGAACGGGAACGAAGATT against NEK10, the median seed-adjusted z-score was -0.0464. In the case of CAUCAAUGAGGUAUACUAUTT against DYRK1B, the median seed-adjusted z-score was 0.29. On to GCAAUAGGAUGGAUGAUCATT against GPSM2, for which the median seed-adjusted z-score is -0.755. In the case of AAUGGAACCUGUAAGUGUATT against GCN5L2, the median seed-adjusted z-score was 0.013. Regarding CGCCAUCUGUGUAACUUCATT against CARD9, the median seed-adjusted z-score is -0.325. Turning to CCAACAAGGUAGACCCAUUTT against PSMC5, the median seed-adjusted z-score is -1.06 (active). On to CGAUCGUCUUCUGAUCAAATT against DPYSL2, for which the median seed-adjusted z-score was -0.569.

For CAUUAGAUCUGUGAUUAGATT against MCOLN3, the median seed-adjusted z-score was -0.09. On to GGAUAUAACGAGAAUGUCUTT against MED27, for which the median seed-adjusted z-score is -1.62 (active). On to UGGUCGUUAUGGUCCUAUATT against FUSIP1, for which the median seed-adjusted z-score was 0.865.

As for CAUUUGGUCUAGACAGUUUTT against TDP1, the median seed-adjusted z-score was -0.352.

On to GGAAUUGGUUUCAGUCAAATT against RCOR1, for which the median seed-adjusted z-score was -1.13 (active). Consider GGCCGUGGAUCAUCACUAUTT against FLJ16165, for which the median seed-adjusted z-score was -0.404. Regarding GAACCAACCUGUCAAGUGATT against SELL, the median seed-adjusted z-score is 0.554. With GGAAGUGCCCAGUGACUUATT against SLPI, the median seed-adjusted z-score is 0.274.

For the sequence GCACUCCCAAGAUUGAUAATT against RBPJ, the median seed-adjusted z-score was -0.452.

Consider AGACUAUGAUAGAAUCCCATT against LGI3, for which the median seed-adjusted z-score was -0.0189. The value for GGCUUAACAUUGAACGAAUTT against CRY2 was 0.0209; that for GGACUGCUUCAUAUACUGATT against GLT8D1 was 1.22 (active). On to GCUCGAUUAACAAAAUAUATT against SLC30A5, for which the median seed-adjusted z-score was 0.401. As for ACAUGUUUUUAGAAUUGCUTT against TST, the median seed-adjusted z-score was 0. GAAUUCGCUUCAUCCAUUUTT against POMT2: the median seed-adjusted z-score is -0.614. The value for GAUGCCCAGUGUCCUGUUATT against PIF1 was -0.0455; that for UCCACUGACUCGUAAAGUUTT against PROK2 was -0.00826. For the sequence GAAGAUGACAUGUACCGUATT against XPA, the median seed-adjusted z-score was 2.03 (active). Consider GGAACAUCAUUCUACCCAATT against KIF15, for which the median seed-adjusted z-score was -0.873.

GGCUACAAAUGUUCAUCGATT against LRP6: the median seed-adjusted z-score is -0.116. With CGAGUGUUCCCGGACAACATT against PODNL1, the median seed-adjusted z-score is -0.448.

Turning to CUCACAUAAUCAUAAUAGATT against ZNF41, the median seed-adjusted z-score was 0.342. In the case of AGUUCCCUUUGUAACCAUATT against ZNF669, the median seed-adjusted z-score is 0.175. Turning to GACUUAACCAAGAGACGUATT against THOC2, the median seed-adjusted z-score is -1.22 (active). Take GGCGAGGCUUUAUAGUUGATT against ZNF589: the median seed-adjusted z-score was -0.0897.

As to AGUCAGCUCCGAUACUUCATT against CAPN10, the median seed-adjusted z-score was 0.364.

With CCAAGAUUGUCACUCUGGATT against E2F7, the median seed-adjusted z-score was -0.0972.

As for GCGUGAUCAUCGAUGUGGATT against SLC5A7, the median seed-adjusted z-score was 0.624. Take GGACUGAGCUUCUCAAUGUTT against FOLR1: the median seed-adjusted z-score is -1.31 (active).

For the sequence CCAGCUCUUCCAUACAAUATT against RAB9A, the median seed-adjusted z-score is 0.247. Turning to GCAUAGAUGUGGAUAGCUUTT against CFTR, the median seed-adjusted z-score was -1.23 (active). On to CCCAGAUCAUAUACUCCUATT against LYPLAL1, for which the median seed-adjusted z-score is -0.425. The value for GGAUGUGAACGGGCACAUUTT against CDC42BPG was 0.153; that for CAAAUACGGUAAUGCUGUATT against COX7B was -1.16 (active); that for CAACGAUAGCUUAUCCCAATT against LPGAT1 was 0.625.

Consider GCUCAUAGGUAAGAAUUGUTT against NUBP1, for which the median seed-adjusted z-score is -0.0975. With GCGUGGAAAUUGUACCCGUTT against MBNL3, the median seed-adjusted z-score was -0.189. Take CGUGUUCAGUGGAAUCACATT against NPC1: the median seed-adjusted z-score is -0.195.

GUUUGCAUGUGACAAUGGATT against PPTC7: the median seed-adjusted z-score is 0.49. Turning to ACAUCGUUGUGGUCAAGGUTT against ADAMTS15, the median seed-adjusted z-score is 0.765.

With CGAAUUUCCUAGUAAACCATT against TFAP2C, the median seed-adjusted z-score was 1.28 (active).

For the sequence GUAUGUCACCUAUCACUGUTT against SLC25A38, the median seed-adjusted z-score was 0. With GCAAGAUGCAUGCUCAUGATT against ZNF142, the median seed-adjusted z-score was 0.111. CGAGGACAUUGAUAACGAATT against CCNB2: the median seed-adjusted z-score is 0.0328. Under AAGUACAUAUAACCACUUATT against RAB14 stands -0.0567; under CAGUCCUACAGGUUCAUCATT against PIP5K1C, -0.13. With CGCCCGCGAUUACUACCAUTT against HSPA12B, the median seed-adjusted z-score is -0.141. For the sequence GACACUUGCUUAGAAGUAATT against LRP12, the median seed-adjusted z-score is 0.416. For GCAGUUGAAUUAUCACAGUTT against UQCRFS1, the median seed-adjusted z-score is -1.28 (active).

On to CAGUGAAACUGCACCUCUATT against TGM1, for which the median seed-adjusted z-score was -0.286. Take GGUCUGUUCUGCAAGCACATT against PARVG: the median seed-adjusted z-score was 0.321.
